AC50 and outcome data for six compounds are collected here from PubChem BioAssay (EPA / NIEHS).

Read-out in assay [1]: E-selectin (Homo sapiens) (UniProt P16581)
Kind of assay: BSK_SAg_Eselectin: BioMAP Diversity Plus: SAg Assay for Eselectin Biomarker Activity (AID 2283091). As to conditions: primary human HUVEC with PBMC; actives raise or lower the signal. In a few lines: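 Human umbilical vein endothelial cells co-cultured with peripheral blood mononuclear cells, SAg system. E-selectin is measured by ELISA 24 h after dosing and fitted bidirectionally against DMSO. Cytotoxicity is checked by SRB staining of parallel cultures.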

Read-out in assay [2]: Monokine induced gamma interferon (MIG), CXCL9 (gene 4283)
Kind of assay: BSK_SAg_MIG: BioMAP Diversity Plus: SAg Assay for Monokine induced gamma interferon (MIG) Biomarker Activity (AID 2283092). As to conditions: primary human HUVEC with PBMC; actives raise or lower the signal. In a few lines:
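Endothelial cells and PBMC were co-cultured, exposed to test chemicals, and sampled 24 h later. MIG was measured by ELISA, and responses were fitted in both directions relative to DMSO.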

The nature of assay [3]: BSK_SAg_PBMCCytotoxicity: PBMC Cytotoxicity Assessment in the BioMAP Diversity Plus: SAg Assay (AID 2283093).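 Further: PBMC viability measured as Alamar Blue reduction fluorescence at 546/580 nm; fitted both ways against DMSO so a hit may be loss or gain of signal.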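 On AC50: PBMC superantigen activated with SEB plus TSST-1 one hour after compound addition.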 As to conditions: primary human HUVEC with PBMC. In short, it runs like this:
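Compound added to 75,000 PBMC/well for 1 h; SEB and TSST-1 then added at 20 ng/mL final each; 90 h incubation; Alamar Blue 6 h; read 546/580 nm ex/em. Activity fitted bidirectionally relative to DMSO baseline.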

Read-out in assay [4]: Interleukin-8 (IL8), CXCL8 (gene 3576)
In words: BSK_SAg_IL8: BioMAP Diversity Plus: SAg Assay for Interleukin-8 (IL8) Biomarker Activity (AID 2283094). Conditions: primary human HUVEC with PBMC; actives raise or lower the signal. In a few lines: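 ELISA read-out of IL-8 in a primary human vascular co-culture (umbilical vein endothelium plus PBMC), taken 24 h after compound addition. Values derive from bidirectional fits against DMSO negative controls.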

Assay [5] in a line: BSK_SAg_Proliferation: Cell Proliferation Assessment in the BioMAP Diversity Plus: SAg Assay (AID 2283095).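 Further: relative cell number as total protein by SRB absorbance in sub-confluent culture.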 Conditions: primary human HUVEC with PBMC. In short, it runs like this:
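Cells (endothelium plus PBMC, human primary) were dosed with chemical, cultured 96 h, fixed in 10% TCA and stained with 0.1% SRB. Absorbance at 560 nm gave relative protein, fitted bidirectionally relative to DMSO.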

Assay [6] in a line: BSK_SAg_SRB: Viability Assessment in the BioMAP Diversity Plus: SAg Assay (AID 2283096).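 Further: cells read one day after compound addition; hits may be either gain or loss of signal compared with DMSO.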 As to conditions: primary human HUVEC with PBMC. In short, it runs like this:
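Total protein by sulforhodamine B staining, 24 h after dosing, in HUVEC–PBMC co-culture; DMSO-referenced bidirectional fitting.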

Assay [7] has as its target human CYP19A1, CYP19A1 (gene 1588) (UniProt P11511). In words: NVS_ADME_hCYP19A1: NovaScreen (NVS) CYP450-related Enzyme Activity (ADME) Assay for human CYP19A1 (AID 2283098; active means hit-call score of the fitted dose curve at least 0.9, where 1 is the maximum;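 on AC50: potency for inhibitors seen as loss of fluorescent enzyme signal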). In a few lines: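 Biochem, cell-free; recombinant enzyme + specific substrate; fluorescence intensity at 0.5 h post-dose; 10 uM duplicate primary, conc. series for actives; acetonitrile = negative control/baseline; positive and negative controls on every plate.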

The target of assay [8] is human CYP2B6, CYP2B6 (gene 1555) (UniProt P20813). In words: NVS_ADME_hCYP2B6: NovaScreen (NVS) CYP450-related Enzyme Activity (ADME) Assay for human CYP2B6 (AID 2283101; active means hit-call score of the fitted dose curve at least 0.9, where 1 is the maximum). In short, it runs like this:
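Cell-free recombinant enzyme assay with a fluorogenic substrate; fluorescence intensity read 1 hour after dosing. Loss of signal relative to acetonitrile negative control indicates inhibition. Primary screen run in duplicate at 10 uM, actives then tested in concentration series.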

Assay [9] has as its target Cytochrome P450 2C19 (Homo sapiens) (UniProt P33261). In words: NVS_ADME_hCYP2C19: NovaScreen (NVS) CYP450-related Enzyme Activity (ADME) Assay for human CYP2C19 (AID 2283113; active means hit-call score of the fitted dose curve at least 0.9, where 1 is the maximum;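 further: potency for inhibition seen as loss of fluorescent signal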). In short, it runs like this: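 Cell-free recombinant human CYP2C19 from insect cells, fluorescent substrate; activity read by fluorescence intensity 1 h after dosing. Primary screen in duplicate at 10 uM; actives retested in concentration series. Signal loss versus acetonitrile negative control.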

The target of assay [10] is human CYP1A2, CYP1A2 (gene 1544) (UniProt P05177). In words: NVS_ADME_hCYP1A2: NovaScreen (NVS) CYP450-related Enzyme Activity (ADME) Assay for human CYP1A2 (AID 2283102; active means hit-call score of the fitted dose curve at least 0.9, where 1 is the maximum;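 further: potency for inhibition since loss of fluorescence marks reduced CYP1A2 activity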). In short, it runs like this: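 Recombinant human CYP1A2 from insect cells, cell-free, fluorogenic substrate; read 0.5 h after dosing with loss of fluorescence signal indicating inhibition. Primary screen in duplicate at 10 uM, acetonitrile as negative control.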
Chain of human CYP1A2, CYP1A2 (gene 1544) (P05177 whole entry, looked up): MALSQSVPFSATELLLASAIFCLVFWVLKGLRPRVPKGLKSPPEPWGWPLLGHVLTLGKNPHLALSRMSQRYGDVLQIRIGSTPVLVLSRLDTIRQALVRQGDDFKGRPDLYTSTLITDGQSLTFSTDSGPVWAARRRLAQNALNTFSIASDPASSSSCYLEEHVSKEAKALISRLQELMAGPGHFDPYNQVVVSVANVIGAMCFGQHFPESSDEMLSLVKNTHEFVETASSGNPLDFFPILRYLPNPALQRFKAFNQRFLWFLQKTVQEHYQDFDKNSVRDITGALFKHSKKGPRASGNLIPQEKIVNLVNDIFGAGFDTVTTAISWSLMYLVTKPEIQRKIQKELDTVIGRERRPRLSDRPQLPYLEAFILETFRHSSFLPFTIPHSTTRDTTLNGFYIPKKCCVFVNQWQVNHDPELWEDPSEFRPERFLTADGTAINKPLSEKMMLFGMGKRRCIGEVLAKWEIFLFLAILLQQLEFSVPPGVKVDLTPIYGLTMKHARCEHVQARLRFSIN

Assay [11] addresses human CYP2C8, CYP2C8 (gene 1558) (UniProt P10632). In words: NVS_ADME_hCYP2C8: NovaScreen (NVS) CYP450-related Enzyme Activity (ADME) Assay for human CYP2C8 (AID 2283104). In short, it runs like this: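 Recombinant human CYP2C8 with fluorogenic substrate, 0.5 h, fluorescence intensity; signal loss fitted versus acetonitrile. Screened in duplicate at 10 uM, then actives run in concentration-response up to 20 uM.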

Assay [12] has as its target human CYP2J2, CYP2J2 (gene 1573) (UniProt P51589). In words: NVS_ADME_hCYP2J2: NovaScreen (NVS) CYP450-related Enzyme Activity (ADME) Assay for human CYP2J2 (AID 2283106; active means hit-call score of the fitted dose curve at least 0.9, where 1 is the maximum). In a few lines: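 Cell-free assay of recombinant CYP2J2 with a fluorogenic substrate, read 1 h after dosing; loss of signal versus acetonitrile. Primary screen at 10 uM in duplicate, then concentration-response up to 20 uM for chemicals passing threshold (e.g., 30% inhibition).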

The target in assay [13] is rat CYP2A1, Cyp2a1 (gene 24894) (UniProt P11711). Kind of assay: NVS_ADME_rCYP2A1: NovaScreen (NVS) CYP450-related Enzyme Activity (ADME) Assay for rat CYP2A1 (AID 2283114). In short, it runs like this: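 Recombinant rat CYP2A1, cell-free, fluorogenic substrate turnover read by fluorescence intensity 0.75 h after dosing. Primary screen at 10 uM in duplicate; actives rerun as concentration-response up to 20 uM; loss of signal versus acetonitrile control.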
Chain of rat CYP2A1, Cyp2a1 (gene 24894) (P11711 whole entry, looked up): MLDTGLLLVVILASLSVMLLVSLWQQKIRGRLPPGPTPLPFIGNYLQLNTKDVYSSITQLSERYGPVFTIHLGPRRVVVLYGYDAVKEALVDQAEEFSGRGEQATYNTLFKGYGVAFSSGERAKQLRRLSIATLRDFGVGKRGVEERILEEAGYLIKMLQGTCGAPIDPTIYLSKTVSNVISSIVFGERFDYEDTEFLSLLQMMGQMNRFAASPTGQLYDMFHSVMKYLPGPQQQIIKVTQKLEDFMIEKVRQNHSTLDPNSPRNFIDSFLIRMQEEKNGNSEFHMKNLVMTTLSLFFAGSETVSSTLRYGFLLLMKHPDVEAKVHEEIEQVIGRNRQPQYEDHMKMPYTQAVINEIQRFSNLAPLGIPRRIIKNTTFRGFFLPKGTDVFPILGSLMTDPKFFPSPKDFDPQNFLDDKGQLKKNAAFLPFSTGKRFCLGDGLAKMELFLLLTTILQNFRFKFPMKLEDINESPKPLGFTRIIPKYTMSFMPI

Assay [14] addresses human CYP1A1, CYP1A1 (gene 1543) (UniProt P04798). Kind of assay: NVS_ADME_hCYP1A1: NovaScreen (NVS) CYP450-related Enzyme Activity (ADME) Assay for human CYP1A1 (AID 2283100; active means hit-call score of the fitted dose curve at least 0.9, where 1 is the maximum). In short, it runs like this:
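Recombinant CYP1A1 with a fluorogenic substrate, cell-free, read 1 h after dosing; acetonitrile as negative control. Single-concentration screen at 10 uM in duplicate, then concentration-response up to 20 uM for chemicals meeting ~30% inhibition threshold.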

Assay [15] addresses Cytochrome P450 2C18 (Homo sapiens) (UniProt P33260). Kind of assay: NVS_ADME_hCYP2C18: NovaScreen (NVS) CYP450-related Enzyme Activity (ADME) Assay for human CYP2C18 (AID 2283103). In a few lines: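 Cell-free recombinant human CYP2C18 with fluorogenic substrate; fluorescence intensity read 0.5 h after dosing. Single-point screen at 10 uM in duplicate, then concentration-response up to 20 uM; loss of signal fitted against acetonitrile baseline.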

The target of assay [16] is human CYP2D6, CYP2D6 (gene 1565) (UniProt P10635). In words: NVS_ADME_hCYP2D6: NovaScreen (NVS) CYP450-related Enzyme Activity (ADME) Assay for human CYP2D6 (AID 2283107; active means hit-call score of the fitted dose curve at least 0.9, where 1 is the maximum). In short, it runs like this: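 Cell-free assay using recombinant human CYP2D6 expressed in insect cells, with a fluorogenic substrate read after 1 h. Primary screen in duplicate at 10 uM; actives followed up in concentration series. Loss of signal fitted relative to acetonitrile.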

The target of assay [17] is rat CYP1A2, Cyp1a2 (gene 24297) (UniProt P04799). Kind of assay: NVS_ADME_rCYP1A2: NovaScreen (NVS) CYP450-related Enzyme Activity (ADME) Assay for rat CYP1A2 (AID 2283115; active means hit-call score of the fitted dose curve at least 0.9, where 1 is the maximum). In short, it runs like this: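 Cell-free recombinant rat enzyme with fluorogenic substrate, read by fluorescence intensity 1 hour after dosing. Loss of signal versus acetonitrile negative control; primary screen at 10 uM in duplicate, actives followed in concentration series.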

The structures appear in SMILES notation. “And” between values parts separate entries of the source, which are not always exact repeats. Identical values can stand only once. Records with an inconclusive call do not appear. The source made the active and inactive calls. How the source made its calls, unless noted: active means hit-call score of the fitted dose curve at least 0.9, where 1 is the maximum; inactive means score below 0.9.

Chain of human CYP2B6, CYP2B6 (gene 1555) (P20813 whole entry, looked up): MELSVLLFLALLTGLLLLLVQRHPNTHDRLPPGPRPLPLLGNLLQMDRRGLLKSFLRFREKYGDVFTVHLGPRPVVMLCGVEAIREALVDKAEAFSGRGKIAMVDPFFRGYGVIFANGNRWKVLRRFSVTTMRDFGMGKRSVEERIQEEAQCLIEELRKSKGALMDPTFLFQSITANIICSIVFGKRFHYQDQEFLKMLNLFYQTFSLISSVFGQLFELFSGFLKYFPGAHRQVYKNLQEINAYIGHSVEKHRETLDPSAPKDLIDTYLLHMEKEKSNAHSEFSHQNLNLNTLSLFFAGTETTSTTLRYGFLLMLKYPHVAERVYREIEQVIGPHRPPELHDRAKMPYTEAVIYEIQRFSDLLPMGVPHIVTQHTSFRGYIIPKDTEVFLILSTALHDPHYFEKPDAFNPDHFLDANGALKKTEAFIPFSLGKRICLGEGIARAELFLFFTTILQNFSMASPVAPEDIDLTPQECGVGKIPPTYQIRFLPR
Chain of E-selectin (Homo sapiens) (P16581 whole entry, looked up): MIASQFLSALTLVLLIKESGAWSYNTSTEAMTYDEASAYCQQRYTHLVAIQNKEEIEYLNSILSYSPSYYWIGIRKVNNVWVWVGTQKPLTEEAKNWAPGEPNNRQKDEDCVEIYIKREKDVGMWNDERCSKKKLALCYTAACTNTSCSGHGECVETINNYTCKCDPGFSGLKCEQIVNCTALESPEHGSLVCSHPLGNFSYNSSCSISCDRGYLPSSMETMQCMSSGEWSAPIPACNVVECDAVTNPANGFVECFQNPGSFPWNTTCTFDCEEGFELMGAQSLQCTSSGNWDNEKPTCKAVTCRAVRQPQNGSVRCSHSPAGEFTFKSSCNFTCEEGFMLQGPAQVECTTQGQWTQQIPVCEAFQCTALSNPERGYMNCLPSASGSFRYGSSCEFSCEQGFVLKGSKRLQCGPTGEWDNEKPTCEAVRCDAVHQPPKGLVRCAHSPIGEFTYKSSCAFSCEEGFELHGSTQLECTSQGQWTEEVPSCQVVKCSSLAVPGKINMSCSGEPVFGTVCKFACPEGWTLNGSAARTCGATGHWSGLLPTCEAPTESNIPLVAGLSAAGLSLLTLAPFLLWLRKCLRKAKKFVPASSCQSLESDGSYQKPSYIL
Chain of human CYP2C8, CYP2C8 (gene 1558) (P10632 whole entry, looked up): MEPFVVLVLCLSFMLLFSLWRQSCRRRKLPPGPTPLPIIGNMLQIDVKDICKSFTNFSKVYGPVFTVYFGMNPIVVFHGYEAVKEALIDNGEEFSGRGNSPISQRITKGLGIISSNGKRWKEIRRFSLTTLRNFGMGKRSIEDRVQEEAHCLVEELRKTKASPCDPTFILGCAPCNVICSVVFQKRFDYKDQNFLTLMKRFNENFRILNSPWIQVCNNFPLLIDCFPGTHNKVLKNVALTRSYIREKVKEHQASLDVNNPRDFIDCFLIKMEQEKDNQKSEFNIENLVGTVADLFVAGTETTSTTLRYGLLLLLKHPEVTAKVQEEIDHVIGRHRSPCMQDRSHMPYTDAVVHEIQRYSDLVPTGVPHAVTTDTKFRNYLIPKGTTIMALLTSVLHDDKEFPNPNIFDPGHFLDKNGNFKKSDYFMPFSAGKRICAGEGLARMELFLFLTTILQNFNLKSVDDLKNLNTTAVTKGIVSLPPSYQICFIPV
Chain of human CYP2J2, CYP2J2 (gene 1573) (P51589 whole entry, looked up): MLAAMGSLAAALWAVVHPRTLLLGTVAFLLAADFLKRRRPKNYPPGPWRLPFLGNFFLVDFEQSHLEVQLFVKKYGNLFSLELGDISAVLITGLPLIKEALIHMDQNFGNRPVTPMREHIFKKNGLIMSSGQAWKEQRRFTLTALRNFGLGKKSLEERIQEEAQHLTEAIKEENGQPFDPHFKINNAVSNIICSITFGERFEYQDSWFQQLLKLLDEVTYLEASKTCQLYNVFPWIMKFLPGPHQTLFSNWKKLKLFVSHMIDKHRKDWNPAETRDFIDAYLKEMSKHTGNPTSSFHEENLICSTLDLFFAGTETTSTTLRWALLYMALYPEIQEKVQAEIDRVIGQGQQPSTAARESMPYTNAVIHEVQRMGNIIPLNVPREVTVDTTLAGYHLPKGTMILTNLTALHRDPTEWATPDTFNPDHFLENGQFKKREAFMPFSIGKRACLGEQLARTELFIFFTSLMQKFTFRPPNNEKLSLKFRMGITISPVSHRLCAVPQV
Chain of human CYP19A1, CYP19A1 (gene 1588) (P11511 whole entry, looked up): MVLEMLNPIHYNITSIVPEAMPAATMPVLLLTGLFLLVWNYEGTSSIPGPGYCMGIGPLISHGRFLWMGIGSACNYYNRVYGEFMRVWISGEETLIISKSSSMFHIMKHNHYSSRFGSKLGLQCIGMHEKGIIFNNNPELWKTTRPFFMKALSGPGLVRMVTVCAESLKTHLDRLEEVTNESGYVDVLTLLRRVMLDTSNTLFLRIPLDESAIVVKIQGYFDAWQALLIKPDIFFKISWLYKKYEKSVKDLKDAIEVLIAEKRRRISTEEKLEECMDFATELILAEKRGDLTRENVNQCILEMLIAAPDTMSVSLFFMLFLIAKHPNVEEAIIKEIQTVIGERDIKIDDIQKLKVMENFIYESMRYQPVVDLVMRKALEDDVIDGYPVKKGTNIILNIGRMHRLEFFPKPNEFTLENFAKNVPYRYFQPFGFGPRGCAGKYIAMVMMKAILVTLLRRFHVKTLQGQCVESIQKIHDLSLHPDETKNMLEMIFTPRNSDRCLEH
Chain of human CYP1A1, CYP1A1 (gene 1543) (P04798 whole entry, looked up): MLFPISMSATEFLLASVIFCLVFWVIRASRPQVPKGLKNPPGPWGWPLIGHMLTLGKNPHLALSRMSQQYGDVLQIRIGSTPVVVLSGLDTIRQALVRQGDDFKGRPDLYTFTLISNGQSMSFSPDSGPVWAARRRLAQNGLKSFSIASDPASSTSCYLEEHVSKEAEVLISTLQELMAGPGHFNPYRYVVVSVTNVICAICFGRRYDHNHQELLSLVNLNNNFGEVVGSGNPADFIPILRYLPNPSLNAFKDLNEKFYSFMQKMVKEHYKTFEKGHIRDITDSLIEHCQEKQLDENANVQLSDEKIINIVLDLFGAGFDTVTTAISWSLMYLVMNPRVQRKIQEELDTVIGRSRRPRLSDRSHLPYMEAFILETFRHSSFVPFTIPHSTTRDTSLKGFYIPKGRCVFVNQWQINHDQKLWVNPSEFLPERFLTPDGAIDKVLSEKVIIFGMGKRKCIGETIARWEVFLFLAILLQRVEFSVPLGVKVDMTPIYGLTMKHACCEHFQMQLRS
Chain of Cytochrome P450 2C18 (Homo sapiens) (P33260 whole entry, looked up): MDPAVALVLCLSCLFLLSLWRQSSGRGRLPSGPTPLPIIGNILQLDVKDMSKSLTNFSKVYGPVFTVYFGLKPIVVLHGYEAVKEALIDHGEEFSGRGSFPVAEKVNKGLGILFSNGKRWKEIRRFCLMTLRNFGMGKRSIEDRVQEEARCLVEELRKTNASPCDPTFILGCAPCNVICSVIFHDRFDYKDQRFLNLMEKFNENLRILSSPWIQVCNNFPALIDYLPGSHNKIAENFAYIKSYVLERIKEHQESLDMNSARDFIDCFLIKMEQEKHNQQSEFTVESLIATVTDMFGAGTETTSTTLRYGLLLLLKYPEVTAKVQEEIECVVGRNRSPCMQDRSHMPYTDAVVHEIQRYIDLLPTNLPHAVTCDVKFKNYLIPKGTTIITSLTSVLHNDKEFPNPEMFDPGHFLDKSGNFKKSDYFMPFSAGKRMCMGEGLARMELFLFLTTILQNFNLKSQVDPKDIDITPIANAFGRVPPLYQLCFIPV

Usually AC50 stands for the midpoint of the concentration-response curve, whichever way the signal moves. For `O=S1OCC2C(CO1)C1(Cl)C(Cl)=C(Cl)C2(Cl)C1(Cl)Cl` (stereo unspecified), the AC50 in assay [1] was 36.7 µM (active); in [2] it was 34.4 µM (active); in assay [3], 16.1 µM (active); in assay [4] it was 36.6 µM (active); in assay [5] it was 14.2 µM (active); in assay [6], 29 µM (active). Besides, the AC50 in assay [8] was 4.85 µM (active); in assay [9], 1.64 µM (active). For the same compound, the compound was classed as inactive in [7].

As for `Oc1cc(Cl)ccc1Oc1ccc(Cl)cc1Cl`, the half-maximal activity concentration (AC50) in assay [1] was 12.7 µM (active) [middle of 4 runs]; in [2] it was 15.8 µM (active) [middle of 4 runs]; in assay [3], 13.8 µM (active) [middle of 4 runs]; in [4], 12.8 µM (active) [middle of 4 runs]; in assay [5] it was 8.46 µM (active) and 8.15 µM (active) and 6.76 µM (active); in assay [6], 15.3 µM (active) and 22.3 µM (active) and 14.9 µM (active). Moreover, the AC50 in assay [10] was 9.33 µM (active); in assay [11], 4.51 µM (active).

Regarding `OCCOc1ccccc1`, the outcome in assay [1], in [2], in assay [3], in assay [4], in [5] and in assay [6] was inactive.

Regarding `CCOCN(C(=O)CCl)c1c(C)cccc1CC`, the AC50 in assay [1] is 17.1 µM (active); in assay [5] it was 27.1 µM (active); in [6], 15.9 µM (active); in assay [9] it was 5.09 µM (active). The outcome in assay [2], in assay [3] and in assay [4] was inactive.

In the case of `COP(=S)(OC)Oc1ccc(SC)c(C)c1`, the result in assay [2], in assay [3], in assay [4], in [5] and in [6] was inactive. Besides, the AC50 in [8] is 8.76 µM (active); in assay [10] it was 2.76 µM (active); in [12], 1.06 µM (active); in assay [9], 2.45 µM (active); in [13], 5.64 µM (active).

As to `CCCN(CCOc1c(Cl)cc(Cl)cc1Cl)C(=O)n1ccnc1`, the AC50 in assay [2] is 32.5 µM (active); in [3] it was 20 µM (active); in [4], 15.5 µM (active); in [5] it was 30.4 µM (active); in assay [7] it was 784 nM (active); in assay [14] it was 453 nM (active). Moreover, the AC50 is 0.124 µM (active) in assay [8]; 0.616 µM (active) in [10]; 588 nM (active) in [15]; 1.85 µM (active) in assay [11]; 0.094 µM (active) in assay [12]; 2.18 µM (active) in assay [16]. For the same compound, the figures for the AC50 in assay [9] and in assay [13] were 0.0245 µM (active) and 0.512 µM (active), respectively. Also, the result in [6] and in assay [17] was inactive.
